An excerpt weighted towards active compounds, which were near 2.4% of everything screened.
GLS inh – inhibitors of human glutaminase (GLS); O94925; GLS enzymatic activity, qHTS titration; Potency, µM (top dose mostly 45.5 µM), for the others: at the highest dose activity change, negative = inhibition, usual class: inhibitors; 410,000 compounds, 0.21% hits; further: on the % scale 0 is the no-effect control and ±100 the full control effect
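Coupled fluorescence readout: glutamate oxidase/HRP/Amplex Red detect glutamate formed by hKGA from L-glutamine (1 mM solution added). Buffer 45 mM KH2PO4 pH 8.2, 0.02% Tween-20; reads at t0 and 30 min RT.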
APEX1 inh – blocks human APE1 abasic DNA cleavage; P27695; recombinant APE1, TAMRA/BHQ-2 abasic DNA cleavage fluorescence; Potency, µM (top dose mostly 65.8 µM), for the others: at the highest dose activity change, negative = inhibition, actives largely listed as inhibitors; 350,000 compounds, 0.35% hits; AID 2517;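 further: plate controls were vehicle for no effect and reference inhibitor for full effect; nearly all actives have a fitted effect of over 55% in size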
Target sequence (P27695 whole entry, looked up): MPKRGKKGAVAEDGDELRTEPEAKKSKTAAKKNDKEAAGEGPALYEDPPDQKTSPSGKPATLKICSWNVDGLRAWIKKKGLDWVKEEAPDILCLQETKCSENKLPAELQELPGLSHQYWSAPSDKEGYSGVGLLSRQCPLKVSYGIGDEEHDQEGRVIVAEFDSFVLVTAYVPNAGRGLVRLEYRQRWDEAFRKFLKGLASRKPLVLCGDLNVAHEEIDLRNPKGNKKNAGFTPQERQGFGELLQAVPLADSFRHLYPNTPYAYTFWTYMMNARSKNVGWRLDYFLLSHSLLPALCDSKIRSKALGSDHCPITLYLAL
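Kinetic fluorescence read (525 ex/598 em nm, three reads 60 s apart) of AP-site incision; signal = third minus first read. Enzyme 0.75 nM, dual-labelled THF duplex 50 nM, compound preincubation 15 min RT.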
POLK inh – inhibitors of human DNA polymerase kappa; Potency, µM (top dose mostly 107 µM), for the others: top-dose activity, negative = inhibition, actives largely listed as inhibitors; purified Pol kappa, fluorescent DNA synthesis assay, 10 min; 400,000 compounds, 0.53% hits; Q9UBT6; further: on the % scale 0 is the no-effect control and ±100 the full control effect
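Kinetic fluorescence screen: compound preincubated 15 min RT with 10 nM enzyme; 50 nM substrate (final) initiates; reads at 0/10 min.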
POLB inh – DNA polymerase beta (human) inhibition; Potency, µM (titrated, usually from 114 µM), for the others: top-dose activity change, negative = inhibition, hits mostly inhibitors; Pol beta primer extension/strand displacement, fluorescence kinetic; 340,000 compounds, 1.3% hits; P06746; further: on the % scale 0 is the no-effect control and ±100 the full control effect
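Pol beta (10 nM) and compounds were preincubated 15 min at room temperature, then 50 nM substrate (final) started primer extension/strand displacement. Reads were taken at 0 and 10 min; concentration-response data were fitted to a four-parameter Hill equation.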
POLH inh – DNA polymerase eta (human) inhibition; Q9Y253; recombinant Pol eta, fluorescent DNA replication assay; Potency, µM (series often up to 114 µM), for inactives: top-dose activity change, negative = inhibition, hits mostly inhibitors; 390,000 compounds, 1.2% hits; further: on the % scale 0 is the no-effect control and ±100 the full control effect
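Fluorescent replication assay: 50 nM final substrate added after a 15 min room-temperature compound preincubation with 10 nM enzyme. Signal taken at 0 min and again at 10 min.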
POLI inh – blocks human DNA polymerase iota activity; AID 588590; Q9UNA4; 390,000 compounds, 1% hits; Pol iota fluorescent replication assay, 10 min; Potency, µM (top dose mostly 115 µM), without a hit: top-dose activity, negative = inhibition, usual class: inhibitors
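Fluorescent replication assay read twice, at 0 min and 10 min after adding 50 nM (final) substrate. Enzyme (10 nM) and compounds were first incubated 15 min at room temperature; enzyme-free buffer wells were negative controls.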
* hit, by the source's call; ! = not active in a repeat; [ ] = remark or other dose. The call rests on the fitted dose curve; in most records, active means well fitted curve in the direction sought with a large enough effect; inconclusive means small, poorly fitted or top-dose-only effect, or another doubt; inactive means no such curve, though single readings can be large; an effect the other way counts as inactive or inconclusive. Potency means the concentration at half of the fitted maximal effect.

`O=C(NC1CCCC1)c1ccc2c(c1)N(Cc1ccc(F)cc1)C(=O)c1ccccc1S2` gave GLS inh -15%, POLK inh -19%[60.1 µM], POLB inh -29%, POLH inh 1% and POLI inh -18%.
For COC(=O)c1ccc(COc2ccc(/C=C(\C#N)c3nc4ccccc4[nH]3)cc2OC)o1 the results were GLS inh -3%, APEX1 inh -6%, POLK inh -18%, POLB inh 8.9µM*, POLH inh inconclusive and POLI inh 24%.
For O=C(Nc1ccccc1C(=O)O)c1ccccc1 the results were GLS inh -7%, APEX1 inh inconclusive, POLK inh -13%, POLB inh 32µM*, POLH inh -18% and POLI inh inconclusive.
C=CCN1C(=O)/C(=C/c2ccc(-c3ccc(F)cc3)o2)SC1=S was read as GLS inh 4%, APEX1 inh 25%, POLK inh 0%, POLB inh 10µM*, POLH inh -11% and POLI inh 13%.
For O=C(c1ccc(Cl)c(S(=O)(=O)Nc2ccccc2C(=O)N2CCc3ccccc3C2)c1)N1CCc2ccccc2C1 the results were GLS inh 27%, APEX1 inh inconclusive, POLK inh -33%, POLB inh 13%, POLH inh 40µM* and POLI inh 32%.
O=C(O)C1C2C=CC(C2)C1C(=O)NCCc1ccccc1 (stereo unspecified) was read as GLS inh 11%, APEX1 inh 2%, POLK inh -23%, POLB inh -10%, POLH inh -15% and POLI inh 18%.
For CCOc1cccc(CNc2ccc(O)cc2)c1OCc1ccccc1Cl the results were GLS inh -25%, APEX1 inh 1%, POLK inh -24%, POLB inh -9%, POLH inh inconclusive and POLI inh 8.9µM*.
Cc1ccc(C)c(OCCC(=O)OCC(=O)N2c3ccccc3NC(=O)C2(C)C)c1 was read as GLS inh -3%, APEX1 inh 13%, POLK inh -16%, POLH inh -11% and POLI inh inconclusive.
Screening COc1cccc(CN(C(=O)c2ccco2)C2CCS(=O)(=O)C2)c1 (stereo unspecified) returned GLS inh 6%, APEX1 inh -9%, POLK inh -9%, POLB inh -3%, POLH inh 5% and POLI inh 21%.
COc1cc(Nc2nc(SCC(=O)c3ccc(Br)cc3)nc3ccccc23)cc(OC)c1 was read as GLS inh -4%, POLK inh 1%[60.1 µM], POLB inh inconclusive, POLH inh inconclusive and POLI inh 79µM*.
`O=C(CCC1CCN(Cc2nccs2)CC1)Nc1ccccc1` gave GLS inh -1% and POLH inh -14%.
Cc1ccc(S(=O)(=O)CC(=O)Nc2ccc(Cl)cn2)cc1 was read as GLS inh -1%, APEX1 inh 3%, POLK inh -3%, POLB inh 3%, POLH inh -2% and POLI inh 100%.
Screening COc1ccccc1-n1c(SCC(=O)Nc2ccccc2C)nc(O)cc1=O returned GLS inh -4%, APEX1 inh 2%, POLK inh -19%, POLB inh 1%, POLH inh -9% and POLI inh 56µM*.
Screening CCOC(=O)c1ccc(NC(=O)CSc2nnc(-c3ccncc3)n2-c2ccccc2)cc1 returned GLS inh -15%, POLK inh -10%[60.1 µM], POLB inh 2.2µM*, POLH inh 0% and POLI inh -19%.
`CCOc1ccc(CCNC(=O)c2cc3cc4ccc(OC)cc4nc3s2)cc1OCC` gave GLS inh 1%, POLK inh 14%, POLB inh 1%, POLH inh -15% and POLI inh 24%.
O=C(CN1CCN(C(=O)CNC(=O)c2ccc(N3CCCC3=O)cc2)CC1)Nc1ccccc1Cl was read as GLS inh 3%, APEX1 inh 31%, POLK inh -16%, POLH inh 0% and POLI inh 5%.
For Cc1c(Br)cc(C(=O)NCc2ccco2)c(C)c1C the results were GLS inh -14%, APEX1 inh -9%, POLK inh -27%, POLB inh 22µM*, POLH inh inconclusive and POLI inh inconclusive.
`O=C1C(=O)c2ccccc2C(O)=C1CCCCl` gave GLS inh 0%, APEX1 inh -4%, POLK inh -9%, POLB inh 30%, POLH inh inconclusive and POLI inh 14µM*.
`COc1ccc(CNc2ncncc2-c2c(C)noc2C)c(OC)c1` gave APEX1 inh 1% and POLK inh -1%[60.1 µM].
CC(=O)c1cccc(NC(=O)Cn2c(=O)oc3cc(S(=O)(=O)N4CCCC4)ccc32)c1 was read as GLS inh 0%, APEX1 inh -3%, POLK inh -20%, POLB inh 32µM*!, POLH inh 0% and POLI inh inconclusive.
For Cc1cc(C)c(S(=O)(=O)c2c(C)cccc2C)c(Cl)n1 the results were GLS inh 11µM*, APEX1 inh 0%, POLK inh -2%, POLB inh 29%, POLH inh -13% and POLI inh -9%.
Screening COC(=O)C(Cc1ccccc1)NC(=O)CCC(=O)NC(C)CCc1ccccc1 (stereo unspecified) returned GLS inh 1%, APEX1 inh inconclusive, POLK inh 2%, POLB inh 58%, POLH inh -7% and POLI inh 15%.
For O=C(NCc1ccco1)C1CC2CCC1C2 (stereo unspecified) the results were GLS inh -2%, APEX1 inh 2%, POLK inh -10%, POLB inh -1%, POLH inh -18% and POLI inh 89µM*.
For O=[N+]([O-])c1ccc2[nH]c(O)c(N=NC(=S)Nc3cccnc3)c2c1 the results were GLS inh 8%, APEX1 inh inconclusive, POLK inh 89µM*, POLB inh inconclusive, POLH inh inconclusive and POLI inh inconclusive.
`O=C1NN(c2ccccc2)C(=O)/C1=C\c1cccc(OC(=O)c2cccs2)c1` gave GLS inh -27%, APEX1 inh -1%, POLK inh -28%, POLB inh 28µM*, POLH inh 28µM* and POLI inh inconclusive.
`COc1ccc(/C=N/NC(=O)c2ccc(=O)[nH]n2)cc1OC` gave GLS inh 0%, APEX1 inh 5%, POLK inh inconclusive, POLB inh 7.9µM*, POLH inh inconclusive and POLI inh 100µM*.
